Inconclusive results are not listed. The source made the active and inactive calls. Rule for the calls: active = hit-call score of the fitted dose curve at least 0.9, where 1 is the maximum; inactive = score below 0.9.

Read-out in this test: Cytochrome P450 2C9 (Homo sapiens) (UniProt P11712)
Briefly: CLD_CYP2C9_48hr: CellzDirect (CLD) Gene Expression Assay for xenobiotic metabolism (CYP2C9) at 48 hours (AID 2283701). The method, then:
CLD_48hr is a cell-based, multiplexed-readout assay that uses hepatocyte, a human liver primary cell, with measurements taken at 48 hours after chemical dosing in a 96-well plate.CLD_CYP2C9_48hr is one of 16 assay component(s) measured or calculated from the CLD_48hr assay. It is designed to make measurements of mRNA induction, a form of inducible reporter, as detected with chemiluminescence signals by Quantitative Nuclease Protection Assay (qNPA) technology.Data from the assay component CLD_CYP2C9_48hr was analyzed at the endpoint, CLD_CYP2C9_48hr, in the positive analysis fitting direction relative to DMSO as the negative control and baseline of activity. Using a type of inducible reporter, gain-of-signal activity can be used to understand changes in the reporter gene as they relate to the gene CYP2C9. Furthermore, this assay endpoint can be referred to as a primary readout. To generalize the intended target to other relatable targets, this assay endpoint is annotated to the cyp intended target family, where subfamily is xenobiotic metabolism.
Human hepatocyte cultures were treated daily for two consecutive days with fresh dosing solutions containing appropriate concentrations of the 320 ToxCast chemicals (chemical identities were blinded to CellzDirect and other ToxCast collaborators), vehicle control (0.2% DMSO), and positive control inducers as summarized in Table 1. Due to the large number of treatment groups and chemicals examined, the ToxCast chemicals were divided into two groups (spanning two independent cultures of hepatocytes from separate donor preparations (Hu778: ToxCast plates 1 and 2; Hu776: ToxCast plates 3 and 4). Each preparation of human hepatocyte cultures was treated with respective vehicle control, medium only control, set of six positive controls/reference chemicals for the five hepatic receptor pathways, and a subset of eight of the ToxCast chemicals (indoxacarb, pyrithiobac-sodium, norflurazon, cyhalofop-butyl, methomyl, thiram, acetochlor, and propiconazole). These replicate data, coupled with internal replicates designed within the blinded ToxCast chemical library, provided additional data to evaluate interindividual differences between hepatocyte preparations and their potential impact on chemical profiles.Cell morphology and integrity were evaluated using phase-contrast microscopy as an indicator of hepatocyte cell health (Tyson & Green, 1987). Cultures for each treatment group (i.e., media, vehicle [0.2% DMSO], positive control inducers [multiple concentrations], and the ToxCast chemicals [multiple concentrations]) were observed and cell morphology was assessed relative to vehicle control cultures at each harvest time point (0, 6, 24, or 48 h). […] Images were evaluated at the conclusion of the study to assess changes in cell integrity and account for the effects of chemical exposure on uncharacteristic changes in concentration-dependent gene expression profiles. The results from these determinations of apparent cytotoxicity were annotated (yes/no) alongside the corresponding qNPA data for reference.At the conclusion of each treatment period, hepatocyte cultures (96-well) were washed with 1 volume of HBSS, lysed by addition of 25 ul ArrayPlate lysis buffer (HTG, Tucson, AZ), and 70 ul/well of Denaturation Oil, denatured by incubation at 95C for 10 min, and frozen at approximately -70C until analysis by nuclease protection assay (qNPA) (Roberts et al., 2007). For qNPA analysis, cell lysates were thawed at 50C for approximately 30 min, qNPA probes were added, and samples were incubated at 95C for 10 min to begin the detection process by denaturing the target RNA, dissociating the duplexes and secondary structure hybridization. At the conclusion of the hybridization period, S1 nuclease reagent was added to each sample to digest all nonprotected nucleotides at 50C for 60-90 min. […]
Consider `Cc1[nH]c(=O)n(C(C)(C)C)c(=O)c1Cl`, for which the call was inactive.

As for `O=C(O)CCCOc1ccc(Cl)cc1Cl`, the outcome was inactive.

For the compound `C[C@H]1[C@H](c2ccc(Cl)cc2)SC(=O)N1C(=O)NC1CCCCC1`, the compound was called inactive.

On to `CC(C)OC(=O)Nc1cccc(Cl)c1`, for which the call was inactive.

For `C#CCN1C(=O)COc2cc(F)c(N3C(=O)C4=C(CCCC4)C3=O)cc21`, the result was inactive.

As to `CCOc1nc(NC)nc(NC(=O)NS(=O)(=O)c2ccccc2C(=O)OC)n1`, the result was inactive.

As for `Cc1cc(C)nc(NC(=O)NS(=O)(=O)c2ccccc2C(=O)OC2COC2)n1`, the result was inactive.

As for `N#CN`, the result was inactive.

On to `CCOC1Oc2ccc(OS(C)(=O)=O)cc2C1(C)C` (stereo unspecified), for which the compound was classed as inactive.

Take `Clc1ccccc1-c1nnc(-c2ccccc2Cl)nn1`: the call was inactive.

Take `COC(=O)c1ccccc1CS(=O)(=O)NC(=O)Nc1nc(OC)cc(OC)n1`: the result was inactive.

In the case of `CNC(=O)Oc1ccccc1OC(C)C`, the compound was called inactive.

For the compound `O=[N+]([O-])c1c(Cl)c(Cl)c(Cl)c(Cl)c1Cl`, the compound was classed as inactive.

Consider `ClC1C(Cl)C(Cl)C(Cl)C(Cl)C1Cl` (stereo unspecified), for which the outcome was inactive.

Consider `CCC(C)(C)C(=O)OC1=C(c2ccc(Cl)cc2Cl)C(=O)OC12CCCCC2`, for which the outcome was inactive.

With `COc1cc(OC)nc(NC(=O)NS(=O)(=O)c2cc(NC=O)ccc2C(=O)N(C)C)n1`, the result was inactive.

Regarding `CC(C)(C)C(O)/C(=C\c1ccc(Cl)cc1Cl)n1cncn1` (stereo unspecified), the compound was classed as inactive.

With `COC(=O)c1ccccc1S(=O)(=O)NC(=O)N(C)c1nc(C)nc(OC)n1`, the result was inactive.

On to `CN1CSC(=S)N(C)C1`, for which the call was inactive.

Consider `CCCN(CCC)c1c([N+](=O)[O-])cc(C(F)(F)F)cc1[N+](=O)[O-]`, for which the compound was classed as inactive.

Regarding `CCc1ccc(C(=O)NN(C(=O)c2cc(C)cc(C)c2)C(C)(C)C)cc1`, the compound was called inactive.

In the case of `COP(=S)(OC)Oc1ccc([N+](=O)[O-])cc1`, the call was inactive.

Take `CCC(C)(NC(=O)c1cc(Cl)c(C)c(Cl)c1)C(=O)CCl` (stereo unspecified): the result was inactive.

On to `COP(=O)(OC)OC=C(Cl)Cl`, for which the call was inactive.

With `CC(C)(C)C(O)C(Oc1ccc(Cl)cc1)n1cncn1` (stereo unspecified), the compound was called inactive.

As for `CC1(C)C(C=C(Cl)Cl)C1C(=O)OC(C#N)c1ccc(F)c(Oc2ccccc2)c1` (stereo unspecified), the outcome was inactive.
